Screening results as filed in PubChem BioAssay.
The sample as a whole holds a higher share of hits than the screen did.
HTT ATP protect = qHTS Multiplex Assay to Identify Dual Action Probes in a Cell Model of Huntington: Cytoprotection (ATP). hit rate 0.14% among 230,000. Potency, µM (titrated, usually from 56.4 µM), for the others: cytoprotection (ATP increase), usual class: activators. PC12 HTT-Q103 induced, cytoprotection, ATP luminescence, 40 h; note: potency is the fitted concentration of half-maximal effect; % of control where 0% means no effect; nearly all actives have a fitted effect of over 45% in size
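Quantitative HTS on tebufenozide-induced (100 nM) PC12 cells expressing HTTQ103 exon 1–GFP; compounds tested as a concentration series; survival measured via cellular ATP.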
HTT aggregate = qHTS Multiplex Assay to Identify Dual Action Probes in a Cell Model of Huntington: Aggregate Formation (GFP) | Potency, µM (doses to about 46.1 µM), inactives show top-dose activity change, negative = inhibition, actives largely listed as inhibitors | PC12 HttQ103-GFP aggregates, Acumen cytometry, 40 h | AID 1688, 2009 | hit rate 1.1% among 220,000; note: potency is the fitted concentration of half-maximal effect; % is set by controls: 0 for no effect and ±100 for the full control effect; nearly all actives have a fitted effect of over 60% in size
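Aggregates are detected as GFP objects 1–25 µm with signal 6 STDEV over background in lysates of induced PC12 cells. These carry Huntingtin exon 1 with 103 glutamines fused to GFP under an ecdysone promoter; compounds titrated.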
PNC assembly inh = High Content Assay for Compounds that inhibit the Assembly of the Perinucleolar Compartment; PC3M PTB-GFP, PNC prevalence imaging, 16 h; stronger effect = lower value; activity change (PNC), negative = inhibition, % at 10 µM; hit rate 3.1% among 140,000;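 active = readout at or below -70, meaning at least 70% loss of cells showing the perinucleolar compartment, a nuclear body marking cancer cells; inconclusive = readout between -30 and a set limit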;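 note: plate controls were DMSO wells for no effect and camptothecin positive control wells for full effect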
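PC3M cells stably expressing PTB-GFP, 750–1000 cells/well, treated 16 h at 37 °C with compound (23 nl of library stock), in duplicate. After paraformaldehyde fixation and Hoechst stain, imaged at 20x; PNC prevalence scored by image analysis.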
* = called active by the depositor; ? = inconclusive; / = not tested or not shown; [ ] = dose if it differs, or a comment. Unless noted, calls come from the whole dose curve; as a rule, active = well fitted curve in the direction sought with a large enough effect; inconclusive = small, poorly fitted or top-dose-only effect, or another doubt; inactive = no such curve, though single readings can be large; an effect the other way counts as inactive or inconclusive.

SMILES | HTT ATP protect | HTT aggregate | PNC assembly inh
Cc1[nH]nc(-c2ccc(O)c(C)c2O)c1Oc1ccccc1 | 11%[10 µM] | 6% | -16
CC(C)NC(=O)COC(=O)c1cc(Br)ccc1Cl | -9%[1.9 µM] | 3% | -1
CCCc1noc2c1/C(=N\O)CC(CC(C)SCC)C2 (configuration not stated) | 17%[10 µM] | -11% | ?
Cc1c(NC(=O)CSc2nnc3c4ccccc4n(CCc4ccccc4)c3n2)c(=O)n(-c2ccccc2)n1C | -64% | -4% | -90*
CCOC(=O)c1ccccc1NC(=O)c1cccnc1 | -8%[10 µM] | -22% | ?
Nc1nc(CN2CCN(c3ccccc3)CC2)nc(Nc2ccc(Cl)cc2)n1 | -41% | ? | /
CCc1cccc2c(C(=O)CSc3nncn3-c3ccccc3OC)c[nH]c12 | -10%[10 µM] | 12% | -13
CCCOc1ccc2oc(=O)c3c(c2c1)CCCN3C(=O)CN1CCc2ccccc2C1 | -10% | -27% | 28
O=C(CNC(=O)c1cccc(F)c1)N/N=C/c1cc(Br)ccc1OC(=O)/C=C/c1ccco1 | / | 8.9µM* | -81*
Cc1cc(C)nc(SCCn2c(N3CCC(C)CC3)nc3c2c(=O)n(C)c(=O)n3C)n1 | -3%[10 µM] | -1% | 17
O=C(NC(=S)Nc1ccccc1O)c1ccc(-c2ccc(Cl)cc2)o1 | -61% | 11µM* | -15
COc1ccc(-c2cc(C3CCN(c4cc(Cl)nc(N)n4)CC3)[nH]n2)cc1 | -96% | 13µM* | 49
Cn1c(SCC(=O)Nc2sc3c(c2C#N)CCC3)nnc1C1COc2ccccc2O1 (configuration not stated) | 6%[10 µM] | 30% | -81*
COc1ccc(C(=O)OCC(=O)Nc2ccc(F)c(F)c2F)cc1OC | 4% | 4% | 42
Cn1ncc(Cl)c1C(=O)Nc1ccc(Cl)cn1 | -10%[10 µM] | -18% | -100*
COc1ccc(NC(=S)NN(C)C(=S)Nc2ccc(OC)cc2)cc1 | / | -9% | -114*
N#Cc1ccc(OCC(=O)NC2=NCCS2)cc1 | -21% | 11% | /
COc1cc(NS(=O)(=O)c2ccc(NC(=S)NC(=O)c3ccco3)cc2)nc(OC)n1 | -2%[10 µM] | -4%[9.22 µM] | /
C=CCCC(=O)Nc1nc(C)c(-c2csc(Nc3ccccc3OC)n2)s1 | -93% | 18µM* | -12
CCC(C)(C)NC(=O)C(c1ccc(C)o1)N(C(=O)c1csnn1)c1cccc(F)c1 (configuration not stated) | -7%[1.9 µM] | -1% | 18
CSc1ccc(C(=S)N2CCN(C)CC2)cc1 | 2%[10 µM] | 4% | 34
CCN(CC)C(=O)CSc1nsc(SCC(=O)N(CC)CC)c1C#N | 28% | 16% | 20
Cc1ccc(-c2cn3cccnc3n2)cc1NC(=O)c1c(-c2ccccc2Cl)noc1C | -25% | 25% | ?
C/C(=N\NC(=S)NC(C)C)c1ccc(Cl)c([N+](=O)[O-])c1 | 4%[10 µM] | 20%[9.22 µM] | /
CO/N=C/CC(=O)c1cnc(-c2ccc(Cl)cc2)s1 | -63% | 13% | /
SMILES | HTT ATP protect | HTT aggregate | PNC assembly inh
Cc1ccc(Oc2ccc(NC(=O)c3ccco3)cc2)cc1 | -25% | 22µM* | 12
O=C(O)C1CC=CCC1C(=O)Nc1ccc2c(c1)OCCO2 (configuration not stated) | 32%[1.9 µM] | -10% | -119*
Oc1ccccc1-c1nc(NCc2ccco2)c2ccccc2n1 | -22% | -19% | -2
Cc1cccc(Oc2ncnc3onc(C)c23)c1C | 1% | -13% | -13
Cc1ccc(S(=O)(=O)NC2=NCN(CCc3ccccc3)CN2)cc1 | -16%[0.074 µM] | 1% | 18
c1ccc(CCc2nc(-c3ccccc3)no2)cc1 | -6% | 14% | -19
CCc1nnc(NC(=O)c2cccc(C(=O)Nc3nnc(CC)s3)n2)s1 | -79%[0.074 µM] | 0.89µM* | ?
O=C(N/N=C/c1c(Cl)cccc1Cl)c1ccccc1F | / | 18% | -84*
O=C(NCc1ccc2c(c1)OCO2)c1cccc(S(=O)(=O)N2CCOCC2)c1 | 3% | -4% | -15
O=C(CSc1nc(O)cc(=O)n1C1CCCC1)Nc1cccc(Cl)c1Cl | 19%[10 µM] | -7% | /
CCN(CC)CCCNC(=O)c1cc(Sc2nnc(C)s2)nc2ccccc12 | -8%[10 µM] | ? | ?
Cc1cc(C)c(S(=O)(=O)/N=C2/C=C(SCC(=O)O)C(=O)c3ccccc32)cc1C | -159% | 13µM* | /
C/C(CCC12CC3CC(CC(C3)C1)C2)=N\NC(N)=S | 2.8µM* | -15%[9.22 µM] | 5
Cc1cc(C)c2ccc(Cl)cc2n1 | 0%[10 µM] | 1%[9.22 µM] | /
O=C(NC(=S)Nc1ccccn1)c1ccccc1 | -53%[10 µM] | 1%[9.22 µM] | /
COc1cc(C(=O)NCC(C)C)cc(OC)c1OC | -2% | 18%[9.22 µM] | 9
O=C(NCC1CCCO1)c1ccc(CNS(=O)(=O)c2cccc(Cl)c2)cc1 (configuration not stated) | -15% | 17% | /
Cc1cc(C(=O)N/N=C/c2cc(Br)ccc2OC(=O)c2ccccc2)n[nH]1 | -36%[10 µM] | 2µM* | -24
CC(=O)NC1N=C(C)N(c2ccccc2)C1=O (configuration not stated) | 3%[10 µM] | 14%[9.22 µM] | 12
O=C1c2ccccc2C(=O)C12OC(c1ccccc1)C1(C(=O)c3ccccc3C1=O)C2c1cccc([N+](=O)[O-])c1 (configuration not stated) | 14%[10 µM] | -5% | -100*
Cc1occc1-c1n[nH]c(=S)n1CC(C)C | 6%[10 µM] | -1% | -94*
CCOC(=O)Cc1cc(=O)n2[nH]c(-c3ccccc3)cc2n1 | 0%[10 µM] | 2% | 47
CC(=O)c1sc(N/N=C\c2cccc(Br)c2)nc1C | -1%[10 µM] | -14% | -85*
O=C(NC(=S)NCc1cccnc1)c1ccccc1 | 0%[10 µM] | -7% | 1
CN1CCN(C(=O)C2CCC(C)(C(=O)O)C2(C)C)CC1 (configuration not stated) | -3%[10 µM] | 1%[9.22 µM] | /
COC(=O)c1ccccc1NC(=O)c1ccc(COc2ccc3c(c2)CCC3)cc1 | 12% | 20% | -10
CS(=O)(=O)N(Cc1ccco1)Cc1ccccc1Cl | 7% | -16% | 25
COc1cccc(C(=O)NC(=S)Nc2ccc([N+](=O)[O-])cc2C)c1 | -13%[10 µM] | -2% | -23
O=C(Nc1ccn(-c2ccccc2)n1)c1ccc(Cl)cc1 | -1%[10 µM] | 1% | 50
